Bioassay records as filed in PubChem BioAssay.
TDP1 cell CPT = DT40-hTDP1 cell growth loss with CPT; chicken DT40 Tdp1-/-;hTDP1 cells + 20 nM CPT, ATP luminescence, 48 h; Potency, µM (series often up to 46.2 µM), inactives show at the top dose activity change, negative = growth inhibition, hits mostly inhibitors; 12% of 420,000 active; AID 686979; further: potency means the concentration at half of the fitted maximal effect; nearly all actives have a fitted effect of over 55% in size
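Chicken DT40 Tdp1-/- cells complemented with human TDP1, 400 cells/well, exposed to compounds plus 20 nM camptothecin for at least 48 h at 37 C; viability read as ATP content by CellTiter-Glo luminescence.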
HT1080 IDH1KD tx = kills HT-1080 cells with IDH1 knockdown; 2% of 360,000 active; Potency, µM (top dose mostly 46.1 µM), for the others: at the highest dose activity, negative = toxicity, most hits filed as cytotoxic; HT-1080 IDH1 knockdown viability, ATP luminescence, 48 h;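 further: potency means the concentration at half of the fitted maximal effect; 0% = DMSO wells and -100% = cell-free medium wells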
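Using the IDH1-knockdown HT-1080 line run in the same batch and compound series as the NT line, viability after 48 h at 37 °C was determined by CellTiter-Glo luminescence and expressed as % activity.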
TDP1 cell noCPT = qHTS for Inhibitors of human tyrosyl-DNA phosphodiesterase 1 (TDP1): qHTS in cells in absence of CPT; DT40 Tdp1-/- hTDP1 cells, no CPT, ATP luminescence, 48 h; Potency, µM (series often up to 46.2 µM), inactives show at the highest dose activity change, negative = growth inhibition, usual class: inhibitors; 15% of 420,000 active; AID 686978, 2013; further: potency means the concentration at half of the fitted maximal effect; nearly all actives have a fitted effect of over 55% in size
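Readout: luminescence from CellTiter-Glo after 30 min in the dark at RT. Cells: DT40 Tdp1-/- with stable hTDP1, 400/well. Exposure: compounds alone, ≥48 hr, 37 °C.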
HT1080-NT tox = kills 2HG-producing HT-1080-NT fibrosarcoma cells; HT-1080-NT fibrosarcoma viability, CellTiter-Glo ATP luminescence, 48 h; Potency, µM (doses to about 46.1 µM), for inactives: at the top dose activity, negative = less viability, hits mostly cytotoxic; 1.6% of 360,000 active;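 further: NT is the 2HG producing partner of a matched IDH1 knockdown line; potency means the concentration at half of the fitted maximal effect; 0% = DMSO-treated cells and -100% = media-only wells without cells; nearly all actives have a fitted effect of over 55% in size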
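Read-out is CellTiter-Glo luminescence after 10 minutes at room temperature, following 48 hours' compound treatment of HT-1080-NT cells (750 cells/well, RPMI, 5% FBS, 37 degrees C).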
IL1B secr inh = blocks inflammasome-driven IL-1 beta release; THP-1 LPS/ATP IL-1B secretion, AlphaLISA, 16 h; active compounds read low; activity change, % at 57.5 µM; 4.7% of 360,000 active; AID 743279; in the data active means activity change below about -50%; inconclusive means mostly about -30% to -49%
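Secreted IL-1B measured by AlphaLISA bead assay after 16 h compound exposure of THP-1 cells; compounds (final up to 57.5 uM) added 1 h before LPS (250 ng/mL) and ATP (1.25 mM) stimulation; lower signal means less secretion.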
Starred values were filed as active, the others as inactive; [ ] = dose if it differs, or a comment. Rows were chosen to be rich in hits. Some 19% of all compounds tested hit in one or more screens of this group. Unless noted, the call rests on the fitted dose curve; in most records, active means well fitted curve in the direction sought with a large enough effect; inconclusive means small, poorly fitted or top-dose-only effect, or another doubt; inactive means no such curve, though single readings can be large; an effect the other way counts as inactive or inconclusive. Unless noted, on the % scale 0 is the no-effect control and ±100 the full control effect.

What do the screens show for `Cc1nn(-c2ccccc2)c(=S)n1-c1ccccc1`?
TDP1 cell CPT: 20.6µM*; HT1080 IDH1KD tx: -6.6%; TDP1 cell noCPT: 13µM*; HT1080-NT tox: -1.1%; IL1B secr inh: 41.7

What do the screens show for `COc1cc(Cl)c(C)cc1NC(=O)CC(c1ccc(F)cc1)N1Cc2ccccc2C1=O` (stereo not given)?
TDP1 cell CPT: 23.1µM*; TDP1 cell noCPT: 18.4µM*

How did CN(C)S(=O)(=O)c1cccc(NC(=O)CSc2nc3c(cc2C#N)C(=O)CC(C)(C)C3)c1 do in these assays?
TDP1 cell CPT: 9.2µM*; HT1080 IDH1KD tx: inconclusive; TDP1 cell noCPT: 7.31µM*; HT1080-NT tox: inconclusive; IL1B secr inh: -58.4*

Results for Cc1cc(C(=O)N2CCN(c3cc(Cl)ccc3C)CC2)on1 ?
TDP1 cell CPT: -4.1%; HT1080 IDH1KD tx: 9.1%; TDP1 cell noCPT: -20.9%; HT1080-NT tox: 18.8%; IL1B secr inh: -28.5

Results for NC(=O)c1sc2nc3c(c(-c4ccco4)c2c1N)CCCC3 ?
TDP1 cell CPT: inconclusive; HT1080 IDH1KD tx: 4.8%; TDP1 cell noCPT: 16.4µM*; HT1080-NT tox: 7.6%; IL1B secr inh: -6.5

Results for O=C(NCC(c1cccs1)N1CCOCC1)c1cc(-c2ccc(F)cc2)nc2ccccc12 (stereo not given) ?
TDP1 cell CPT: inconclusive; HT1080 IDH1KD tx: -5.8%; TDP1 cell noCPT: 16.4µM*; HT1080-NT tox: -1.0%; IL1B secr inh: -9.5

Results for S=c1[nH]nc(-c2ccccn2)n1/N=C/c1ccc(-c2ccccc2Br)o1 ?
TDP1 cell CPT: -9.2%; HT1080 IDH1KD tx: inconclusive; TDP1 cell noCPT: -3.3%; HT1080-NT tox: 5.3%; IL1B secr inh: 0.0

What do the screens show for `CCc1cccc(NC(=O)C(c2ccccc2)N2Cc3ccccc3C2=O)c1` (stereo not given)?
TDP1 cell CPT: inconclusive; TDP1 cell noCPT: -22.6%

How did C=CCOc1ccccc1CNCCc1ccc(S(N)(=O)=O)cc1 do in these assays?
TDP1 cell CPT: -19.3%; HT1080 IDH1KD tx: -5.6%; TDP1 cell noCPT: -19.0%; HT1080-NT tox: 2.8%; IL1B secr inh: -12.2

How did CC(C)c1nc2c(c(=O)c3ccccc3n2C)c(=O)n1-c1ccc(F)cc1 do in these assays?
TDP1 cell CPT: 14.6µM*; HT1080 IDH1KD tx: -3.7%; TDP1 cell noCPT: 11.6µM*; HT1080-NT tox: -0.3%; IL1B secr inh: 40.8

Results for CCc1ccccc1NC(=O)Cn1ccn(-c2cc(C)cc(C)c2)c(=O)c1=O ?
TDP1 cell CPT: -21.3%; TDP1 cell noCPT: -14.9%

Results for CCN1C(=O)CC(Sc2ccccc2C(=O)O)C1=O (stereo not given) ?
TDP1 cell CPT: 1.9%; HT1080 IDH1KD tx: 8.1%; TDP1 cell noCPT: 4.3%; HT1080-NT tox: -1.4%[9.24 µM]; IL1B secr inh: 0.0

What do the screens show for `Cc1nn(Cc2ccc(Cl)cc2)c(=O)n1N(C)c1ncc(C(F)(F)F)cc1Cl`?
TDP1 cell CPT: 20.6µM*; HT1080 IDH1KD tx: -19.4%; TDP1 cell noCPT: 20.6µM*; HT1080-NT tox: -20.6%; IL1B secr inh: 5.1

What do the screens show for `CCn1cc(CN2CCCC(CO)(Cc3ccc(F)cc3)C2)c2ccccc21` (stereo not given)?
TDP1 cell CPT: inconclusive; HT1080 IDH1KD tx: 18.4µM*; TDP1 cell noCPT: inconclusive; HT1080-NT tox: inconclusive; IL1B secr inh: -65.3*

What do the screens show for `Cc1ccc(/C=N/NC(=O)c2cc(-c3ccncc3)nc3ccccc23)o1`?
TDP1 cell CPT: 2.91µM*; HT1080 IDH1KD tx: 1.84µM*; TDP1 cell noCPT: 2.59µM*; HT1080-NT tox: inconclusive; IL1B secr inh: 59.0

What do the screens show for `CCOC(=O)[C@]12CCC=C1N(Cc1cccc3ccccc13)C(=O)[C@H](CC(=O)NCC13CC4CC(CC(C4)C1)C3)C2`?
TDP1 cell CPT: 20.6µM*; HT1080 IDH1KD tx: -20.9%; TDP1 cell noCPT: inconclusive; HT1080-NT tox: -22.5%; IL1B secr inh: 16.6

What do the screens show for `Cc1ccc(NC(=S)NNc2ccc(C(=O)O)cc2[N+](=O)[O-])cc1C`?
TDP1 cell CPT: 1.9%; HT1080 IDH1KD tx: -9.2%; TDP1 cell noCPT: -29.6%; HT1080-NT tox: -13.4%; IL1B secr inh: -28.2

What do the screens show for `O=c1c2c3c(sc2nc(NCCO)n1Cc1ccco1)CCCCC3`?
TDP1 cell CPT: -64.1%; HT1080 IDH1KD tx: inconclusive; TDP1 cell noCPT: inconclusive; HT1080-NT tox: -24.7%; IL1B secr inh: -6.9

Results for CC1CC(N(C(=O)c2ccccc2Cl)c2ccccc2)c2ccccc2N1 (stereo not given) ?
TDP1 cell CPT: 7.31µM*; HT1080 IDH1KD tx: 23.1µM*; TDP1 cell noCPT: 5.8µM*; HT1080-NT tox: 23.1µM*; IL1B secr inh: 22.0

How did COC(=O)c1ccc(/C=N/n2c(C)nc3ccccc3c2=O)cc1 do in these assays?
TDP1 cell CPT: -11.5%; HT1080 IDH1KD tx: 7.8%; TDP1 cell noCPT: inconclusive; HT1080-NT tox: 0.4%; IL1B secr inh: -11.1

How did CCN(c1ccccc1)S(=O)(=O)c1ccc(Cl)nc1 do in these assays?
TDP1 cell CPT: -14.4%; HT1080 IDH1KD tx: 10.4%; TDP1 cell noCPT: inconclusive; HT1080-NT tox: 23.9%; IL1B secr inh: 0.0

What do the screens show for `Cc1cccc(N(CC(=O)NC2CCCCC2)C(=O)c2c(C)noc2C)c1`?
TDP1 cell CPT: 2.1%; HT1080 IDH1KD tx: 20.5%; TDP1 cell noCPT: -2.7%; HT1080-NT tox: 12.4%; IL1B secr inh: 3.6

What do the screens show for `COC(=O)C(NC(=O)c1ccc(F)cc1)(Nc1ncc(S(=O)(=O)c2ccc([N+](=O)[O-])cc2)s1)C(F)(F)F` (stereo not given)?
TDP1 cell CPT: 16.4µM*; HT1080 IDH1KD tx: inconclusive; TDP1 cell noCPT: 13µM*; HT1080-NT tox: inconclusive; IL1B secr inh: -3.4

Results for Cc1cccc(OCCN2C(=O)C(=O)c3cc(C)ccc32)c1 ?
TDP1 cell CPT: 0.366µM*; HT1080 IDH1KD tx: inconclusive; TDP1 cell noCPT: 0.461µM*; HT1080-NT tox: 2.91µM*; IL1B secr inh: inconclusive

Results for COc1ccc(C[C@H]2CN3C(=NC[C@@H]3Cc3ccc(O)cc3)N2CCNC(=O)c2ccc(C)c(Br)c2)cc1 ?
TDP1 cell CPT: 13µM*; HT1080 IDH1KD tx: inconclusive; TDP1 cell noCPT: 13µM*; HT1080-NT tox: inconclusive; IL1B secr inh: -20.0
